Reference: PubChem BioAssay AID1745847 (National Center for Advancing Translational Sciences (NCATS), 2022)
About 670 (32%) of roughly 2,100 compounds were called active. Not shown: some 50% with an inconclusive outcome. The list shows a part of the results. Values without a mark were called inactive. The call rests on the fitted dose curve; in most records, active means well fitted inhibition curve with a large enough effect; inconclusive means small, poorly fitted or top-dose-only effect; inactive means no such curve, though single readings can be large or run the other way.
On the % scale 0 is the no-effect control and ±100 the full control effect; potency means the concentration at half of the fitted maximal effect.

Assay: CMV-Luciferase Counterscreen for Inhibitors of ATXN expression; further: nearly all actives have a fitted effect of over 55% in size
Settings: HEK-293 CMV-luciferase reporter, luminescence, 24 h; series mostly up to 57.5 µM; activity change, negative = inhibition: at the top concentration
In the case of `CCN1CCN(C(=S)c2ccc(-c3ccccc3)cc2)CC1`, the Potency is reported as 2 µM (active). With `Cc1ccc(C)c(N2CCN(C(=O)CCCCCn3c(=S)[nH]c4ccc(N5CCOCC5)cc4c3=O)CC2)c1` the Potency was 3.16 µM (active). In the case of `N=c1c2c(n(Cc3cccc(Cl)c3)c3c1CCC3)CCCC2`, the Potency is reported as 3.16 µM (active). In the case of `O=C(CN(c1cccc(Br)c1)S(=O)(=O)c1ccccc1)N/N=C/c1cc([N+](=O)[O-])ccc1O`, the Potency is reported as 10 µM (active). In the case of `Nc1ccc2cc3[nH]c4cc(N)ccc4c3nc2c1`, the activity change, negative = inhibition is reported as -29.2% [at 11.4 µM]. In the case of `Cc1cc2sc3ccc(C#CC4(O)CCCCC4)cc3c(=O)c2cc1C`, the Potency is reported as 0.0316 µM (active). In the case of `O=C1c2cccc3c([N+](=O)[O-])ccc(c23)C(=O)N1c1ccc(Cl)cn1`, the Potency is reported as 20 µM (active). In the case of `Cc1ccc(S(=O)(=O)Nc2ccc(O)c3cccnc23)cc1`, the Potency is reported as 28.2 µM (active). For `Cc1nc2ncnn2c(N2CCN(c3cccc(C(F)(F)F)c3)CC2)c1C`, the Potency was 2.51 µM (active). For `Cn1c(=O)c2c(nc(CN3CCN(Cc4ccccc4)CC3)n2Cc2ccc(Cl)cc2)n(C)c1=O`, the Potency was 17.8 µM (active). `ClC(Cl)(Cl)c1nc2ccccc2n2nncc12` gave an activity change, negative = inhibition of -25.9% [at 11.4 µM]. With `Cc1ccc(S(=O)(=O)/C(=C/Cl)NC(=O)c2ccccc2)cc1` the Potency was 11.2 µM (active). For `CCN(Cc1ccccc1)S(=O)(=O)c1ccc(C(=O)Nc2nnc(C3CC3)o2)cc1`, the Potency was 2.24 µM (active). Molecule `CSc1sc(-c2nnc(SCC(=O)Nc3ccc(Cl)cc3)n2C)c2c1C=CCC2` has an activity change, negative = inhibition of -19.8% [at 11.4 µM]. `CN(C)C(=O)c1cccc(-c2cnc3c(NC=O)cc(-c4ccccc4N(C)C)cn23)c1` showed an activity change, negative = inhibition of -27.7% [at 11.4 µM]. In the case of `COc1ccc(-c2csc(NC(=O)C3CCN(c4ncnc5sc(C)c(C)c45)CC3)n2)cc1OC`, the Potency is reported as 3.55 µM (active). In the case of `CCc1c(C)nc2ncnn2c1N1CCC(C(=O)Nc2ccc(C)cc2)CC1`, the Potency is reported as 12.6 µM (active). Molecule `O=C(NC(=S)NCc1nc2ccccc2[nH]1)c1ccc(F)cc1` has an activity change, negative = inhibition of 290% [at 11.4 µM]. For `Cc1nc2cc(NC(=O)CSc3nc4c(C)cccc4cc3C#N)ccc2s1`, the “activity change, negative = inhibition” value was -19.4%. For `C=CCc1cccc(/C=N/NC(=O)CCC(=O)Nc2ccc(C)cc2)c1O`, the Potency was 8.91 µM (active). In the case of `COc1ccc(Cn2c(-c3ccc(C)cc3)c[n+]3ccccc23)cc1`, the Potency is reported as 1 µM (active). With `O=C(Nc1nnc(C2CC2)o1)c1ccc(S(=O)(=O)N2CCCc3ccccc32)cc1` the Potency was 7.08 µM (active). Work on `Cc1cc(C)nc(NNS(=O)(=O)c2ccc(F)c(Cl)c2)n1` yielded an activity change, negative = inhibition of -15.9% [at 11.4 µM]. With `COc1ccccc1NC(=S)NC(=O)c1ccc(Cn2cc(Br)cn2)cc1` the “activity change, negative = inhibition” value was -18.1%. In the case of `COc1ccc(/C=N/NC(=O)c2nc(-c3ccccc3)n(-c3ccccc3)n2)c(O)c1`, the Potency is reported as 8.91 µM (active). For `COc1ccc(Cc2nnc(N/N=C/c3ccccc3O)[nH]c2=O)cc1OC`, the Potency was 1.41 µM (active). With `CCN(CC)c1nc(-c2ccccn2)nc(-c2ccccc2)c1C#N` the Potency was 7.08 µM (active). With `Cc1ccc(C(=O)CN2C(=O)c3ccccc3S2(=O)=O)cc1` the Potency was 0.398 µM (active). With `COc1ccc(CN(C)C(=O)c2cccc(NC(=O)CC3SC(N4CCCCC4)=NC3=O)c2)c(OC)c1` (configuration not stated) the Potency was 10 µM (active). With `O=C(C1CCC(CNS(=O)(=O)c2cccc3nsnc23)CC1)N1CC=C(c2ccccc2)CC1` (configuration not stated) the Potency was 3.16 µM (active). With `O=C(Nc1nc(-c2ccccc2)cs1)c1ccccc1NS(=O)(=O)c1ccc(F)cc1` the Potency was 1 µM (active). Work on `O=C(NCc1ccco1)/C(=C/c1cccc(C(F)(F)F)c1)c1nc2ccccc2[nH]1` yielded an activity change, negative = inhibition of -12% [at 11.4 µM]. In the case of `COc1cc(C(=O)N/N=C(\c2ccccc2)c2ccccn2)cc(OC)c1OC`, the Potency is reported as 0.398 µM (active). For `CCCC(=O)Nc1ccc2nc(SCC(=O)N3CCCC3)sc2c1`, the “activity change, negative = inhibition” value was -8.01%. With `NC(=O)Cn1c(=O)n(CCc2ccccc2)c(=O)c2c3c(sc21)CCCC3` the “activity change, negative = inhibition” value was 10.9%. With `CN(C)CCNc1ccc(CO)c2sc3ccc(O)cc3c(=O)c12` the Potency was 0.631 µM (active). In the case of `CC(=NNC(=O)c1ccncc1)c1ccc2ccccc2c1O`, the Potency is reported as 0.794 µM (active). For `Cc1cc(N2CCN(Cc3nc(-c4ccc(Cl)cc4)oc3C)CC2)cc(C)n1`, the Potency was 25.1 µM (active). In the case of `CCCCOC(=O)/C=C\C(=O)NC(N)=O`, the Potency is reported as 14.1 µM (active). `CN(C)c1nc(N/N=C/c2c[nH]c3ccccc23)nc(N2CCOCC2)n1` gave an activity change, negative = inhibition of -16.1% [at 11.4 µM]. With `CCOC(=O)c1sc2nc(CSc3ccccc3)nc(NCCN(C)C)c2c1C` the “activity change, negative = inhibition” value was -27.1%. In the case of `COc1ccc(O)c(/C=N/NC(=O)c2ccc(CSc3nc(C)cc(C)n3)cc2)c1`, the Potency is reported as 2.82 µM (active). In the case of `N#Cc1c(Oc2ccc3ccccc3c2)sc(C(=O)c2ccccc2)c1N`, the Potency is reported as 14.1 µM (active). For `Oc1ccc(Cc2ccccc2)c2cccnc12`, the Potency was 11.2 µM (active). With `CCCCC(=O)NC(c1ccc(Cl)cc1Cl)c1ccc2cccnc2c1O` (configuration not stated) the Potency was 0.794 µM (active). With `N#C/C(=C\c1ccc([N+](=O)[O-])o1)c1nc2ccccc2[nH]1` the Potency was 22.4 µM (active). For `NC(=S)n1[nH]c(-c2ccc([N+](=O)[O-])cc2)c(N=Nc2cccc(Cl)c2)c1=O`, the Potency was 3.55 µM (active). For `CCOc1ccc(NCc2cccn2-c2nnc(N3CCC(C(=O)NCCCN4CC(C)CC(C)C4)CC3)s2)cc1` (configuration not stated), the activity change, negative = inhibition was -19.5% [at 11.4 µM]. With `CC(=O)N1c2ccc(S(=O)(=O)N3CCC(C(=O)Nc4cccc(C(F)(F)F)c4)CC3)cc2CC1C` (configuration not stated) the Potency was 8.91 µM (active). With `CN(C)CCCN(C(=O)c1ccc2c(c1)CCCC2)c1nc2cc3c(cc2s1)OCO3` the “activity change, negative = inhibition” value was -9.48%. For `COc1ccc(-c2nc(NC(=O)C3CC(=O)N(c4ccc5c(c4)OCCO5)C3)sc2C)cc1` (configuration not stated), the Potency was 10 µM (active). With `C=CCc1cccc(/C=N/NC(=O)c2ccccc2Br)c1O` the Potency was 10 µM (active).
